This test addresses T1, Aspartate--tRNA(Asp/Asn) ligase (Mycobacterium tuberculosis (strain ATCC 25618 / H37Rv)) (UniProt P9WFW3).
T1 sequence (whole entry): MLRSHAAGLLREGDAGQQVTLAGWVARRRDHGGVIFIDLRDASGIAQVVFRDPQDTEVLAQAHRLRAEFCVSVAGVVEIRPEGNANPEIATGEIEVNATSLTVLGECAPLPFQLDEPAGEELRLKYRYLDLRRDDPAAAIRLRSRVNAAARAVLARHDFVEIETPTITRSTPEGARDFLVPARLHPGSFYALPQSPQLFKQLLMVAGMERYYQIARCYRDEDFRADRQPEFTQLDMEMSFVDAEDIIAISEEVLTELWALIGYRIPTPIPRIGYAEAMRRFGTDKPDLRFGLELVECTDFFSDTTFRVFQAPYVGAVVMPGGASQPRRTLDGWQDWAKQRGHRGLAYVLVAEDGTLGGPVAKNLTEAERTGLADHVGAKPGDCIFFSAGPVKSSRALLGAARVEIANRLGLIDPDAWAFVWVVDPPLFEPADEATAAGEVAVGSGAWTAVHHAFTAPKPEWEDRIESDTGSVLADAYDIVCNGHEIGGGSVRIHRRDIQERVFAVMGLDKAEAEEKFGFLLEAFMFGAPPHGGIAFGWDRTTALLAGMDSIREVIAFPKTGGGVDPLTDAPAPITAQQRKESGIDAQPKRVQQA
The experiment in a line: Assay for Asp RNA synthetase-1 from Mycobacterium tuberculosis. The class given is functional. Also noted: scale not given: in the data most compounds retested in dose-response had high values. The conditions noted are these: 30 µM.
As to `Cc1nc2n(n1)CC(Nc1cc(C(F)(F)F)nc3ncnn13)CC2` (stereo not given), the Percent Effect was -5.49%. For `CC(NCc1c(C(C)C)nn(C)c1N1CCOCC1)C(N)=O` (stereo not given) the value was -7.54%; for `Cc1cc(CNC(=O)N2CCN(c3ccccc3)CC2)no1`, 1.31%. Regarding `O=C(c1n[nH]c(=O)c2ccccc12)N1CCCCC1c1ccn[nH]1` (stereo not given), the Percent Effect was -1.09%. As for `COc1ccc(Cl)cc1NCC(=O)NCCc1ccccn1`, the figure is -0.954%; as for `CCN1CCCn2c(nc(CNC(=O)c3ccsc3)cc2=O)C1`, 7.56%. Regarding `O=C(c1cccnc1-n1cncn1)N1CCc2ccccc2C1`, the Percent Effect is -3.76%. For `CN(C)C(=O)CS(=O)(=O)Cc1cc(Cl)c2c(c1)OCCCO2` the value was 4.36%; for `CN1N=C(C(=O)N2CCCC(CCc3c(F)cccc3F)C2)CCC1=O` (stereo not given), -2.6%.

On to `O=C(NCCc1nnc2n1CCC2)NCC1(c2cccc(F)c2)CC1`, for which the Percent Effect is -2.55%. As for `N#Cc1ccc(C(=O)N2CCn3c(Cn4cccn4)cnc3C2)cc1`, the figure is 1.54%; as for `OCC1CCCN1c1cc(NCc2ccc(Cl)s2)ncn1` (stereo not given), 0.451%.

Take `CCc1n[nH]c(C2CN(CCc3cccs3)CCO2)n1` (stereo not given): the Percent Effect is -6.83%. For `CCOCC1CN(Cc2cccc(C#N)c2)Cc2nccn2C1` (stereo not given) the value was -2.92%; for `CCn1ccnc1CN1CCCN(C(=O)c2cc(Cl)c[nH]2)CC1`, -5.23%. On to `Cc1cc(C)c(CNC(=O)NCc2ccc3c(c2)CCC3)c(=O)[nH]1`, for which the Percent Effect is -4.97%.

As for `CC(=O)N1CCN(c2cc(C3CN(C)CCO3)nc(C)n2)CC1` (stereo not given), the Percent Effect was found to be 0.67%. Take `CCc1nnc(CN(C)c2nc(C3CCCC3)nc3c2cnn3C)o1`: the Percent Effect was -4.57%. As to `Cc1ccc(CNC(=O)Cn2ncc3c2c(C)nn3C)cc1`, the Percent Effect was -3.46%.

`O=C(c1cccnc1)N1C[C@@H]2CC[C@H](C1)N(Cc1cccc(Cl)c1F)C2`: the Percent Effect amounted to 9.03%. `COc1cc(NC(=O)c2ccccc2F)c(C(=O)N(C)C)cc1OC`: the Percent Effect is 8.8%. For `CNC(=O)c1cc2c(nc1NC(C)C)CCN(C(=O)NC(C)C)CC2` the value was -2.07%; for `Cn1nnc2cc(C(=O)N3CCCC3Cc3ccccc3)ccc21` (stereo not given), 2.04%; for `CO[C@@H]1CCN(C(=O)c2ccccn2)[C@H]1Cc1ccccc1`, 3.21%.

For the compound `Cc1c(I)cccc1C(=O)NCC1(CO)CC1`, the Percent Effect came out at 0.747%.

For the compound `COc1cc2cc(C(=O)N[C@@H](C)C(=O)O)n(C)c2c(OC)c1OC`, the Percent Effect was -3.11%.

Take `Cc1ccc(CN2CCCC3(CCN(S(=O)(=O)N(C)C)C3)C2)o1` (stereo not given): the Percent Effect was 0.162%.

On to `Cc1nc(CN2CCOC(c3nc(C(C)C)n[nH]3)C2)oc1C` (stereo not given), for which the Percent Effect turned out to be 0.999%. As for `CCc1csc(C2CCCN(C(=O)c3ccc(OC)nn3)C2)n1` (stereo not given), the figure is -3.92%; as for `COCC(=O)NCCn1ccc2c(OC)cccc21`, -1.31%. As for `CCc1nccn1C1CCCN(C(=O)c2cnc3ccccc3n2)C1` (stereo not given), the figure is 1.02%; as for `CC(=O)N1CC(=O)N(c2ccccc2)CC12CCN(Cc1nccs1)C2` (stereo not given), 7.34%. As for `CCc1ccc(C(=O)N2CCCC(c3noc(CC)n3)C2)o1` (stereo not given), the figure is -2.33%. Consider `COCCc1noc(CN2CCCCC2Cn2cc(C)cn2)n1` (stereo not given), for which the Percent Effect was -2.46%. In the case of `O=C(CN1CCCC1Cn1cncn1)NCCc1c(F)cccc1F` (stereo not given), the Percent Effect came out at 1.46%. As for `O=C1CCCCN1Cc1cccc(NC(=O)N2CCSCC2)c1`, the figure is -4.71%.

Consider `CS(=O)(=O)N1CCN(CC(O)COc2ccc(F)cc2)CC1` (stereo not given), for which the Percent Effect turned out to be 1.99%.

Take `CCCN(CC)C(=O)c1cc2c(c3ccccc3n2C)n1C(=O)N(C)C`: the Percent Effect turned out to be 6.03%.

Regarding `Cc1nccn1-c1cc(CNC(=O)CCNC(=O)C2CCCC2)ccn1`, the Percent Effect was -2.19%.

In the case of `Cc1cnn(CCNCC(O)COc2ccc(C#N)cc2)c1` (stereo not given), the Percent Effect was found to be 1.2%.

(Values after ChEMBL document CHEMBL3988442, “University of Dundee, Small-Polar-MMV Screening Library” (2021).)
